Results taken from PubChem BioAssay (NCI).
This is part of a sample that, as a whole, favours compounds with a hit. Of some 83,000 tested, about 20% had one in any assay.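 For each line, cells grew in 96-well plates with the test compound present at a single concentration for 48 hours.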 Unmarked numbers belong to inactive results. Active and inactive are the calls of the source. Rule for the calls: active = growth percent below 10; inactive = the rest.

Experiments:
Assay in all cases: NCI-60 one-dose screen, 48 h (100 = growth as untreated, 0 = no growth, -100 = all killed)
Conditions in all cases: 10 µM unless noted
HCT-15 colon = test system: HCT-15 colon
HT29 colon = test system: HT29 colon
SNB-75 CNS = test system: SNB-75 CNS
SNB-19 CNS = test system: SNB-19 CNS
U251 CNS = test system: U251 CNS
PC-3 prostate = test system: PC-3 prostate
SK-MEL-5 melanoma = test system: SK-MEL-5 melanoma
LOX IMVI melanoma = test system: LOX IMVI melanoma
SK-MEL-28 melanoma = test system: SK-MEL-28 melanoma
UACC-62 melanoma = test system: UACC-62 melanoma

Row | SMILES | growth (HCT-15 colon) | growth (HT29 colon) | growth (SNB-75 CNS) | growth (SNB-19 CNS) | growth (U251 CNS) | growth (PC-3 prostate) | growth (SK-MEL-5 melanoma) | growth (LOX IMVI melanoma) | growth (SK-MEL-28 melanoma) | growth (UACC-62 melanoma)
1 | Cc1cc(C)cc(CCCCCCCCCCCCCCCCCC(=O)O)c1 | 102% | 110% | 97.2% | 115% | 110% | 106% | 102% | 104% | 119% | –
2 | CCN(CC)C(Cl)=Nc1ccc(Cl)cc1 | 98.1% | 97.3% | 88.5% | 95.5% | 94% | 103% | 102% | 102% | 106% | –
3 | Nc1c(C(=O)Nc2cccc(Cl)c2)sc2ncc(Br)cc12 | 82.5% | 66.4% | 56% | 107% | 10.8% | 80.1% | 95.6% | 39.9% | 89.2% | –
4 | C/C(=N\NC(=S)Nc1ccccc1)c1ccccn1 | 28.1% | 34.4% | 79.9% | 43.5% | 32.1% | 31.6% | 16.5% | 37.3% | 59.8% | –
5 | Cc1cc(C)c2c(NC(=O)Nc3ccc(Cl)c(Cl)c3)n[nH]c2n1 | 100% | 96.9% | 88.7% | 101% | 102% | 103% | 103% | 99.8% | 104% | –
6 | Cc1nn(-c2ccc(Cl)cc2)c(=O)n1CCN1CCOCC1 | 74.2% | 104% | 7.65% (active) | 58.7% | 42.9% | 80.8% | 80.3% | 81.6% | 92.9% | –
7 | Nc1nc2c(c3ncccc13)C(c1ccccc1)Cc1ncccc1-2 (stereo unspecified) | 46.1% | 56.9% | 71.2% | 91.8% | 72.2% | 73.9% | 53.1% | – | 83.5% | –
8 | C#CC[C@@H]1C[C@]2(C)[C@H]3CC[C@@H]4[C@H]5C(C(=C)C)CC[C@]5(C(=O)NCCCN5CCN(CCCN)CC5)CC[C@@]4(C)[C@]3(C)CC[C@H]2C(C)(C)[C@H]1OC(C)=O (stereo partly specified) | -50.4% (active) | -68.7% (active) | -95.7% (active) | -8.5% (active) | -68.2% (active) | 8.53% (active) | 83.3% | -85.3% (active) | -59.5% (active) | –
9 | COc1ccccc1/C=N\NC(=S)Nc1ccc(F)cc1 | 50.8% | 46.9% | 84.4% | 89.1% | 62% | 83% | 85.1% | 78.4% | 78.3% | –
10 | O=C(O)c1ccccc1N=Cc1ccccc1 | 111% | 108% | 119% | 112% | 106% | 87.6% | 116% | 92.6% | 129% | –
11 | C/C(=C\C(=N\N=C(N)N)c1ccc(Cl)cc1)c1ccc(Cl)cc1 | -69.5% (active) | -70.1% (active) | -82.9% (active) | -79.8% (active) | -93% (active) | -80% (active) | -98.7% (active) | -59.1% (active) | -81% (active) | –
12 | O=C(C(=O)c1cccnc1)c1cccnc1 | 120% | 108% | 107% | 110% | 112% | 107% | 105% | 100% | 135% | –
13 | C#CCNC(=S)N/N=C(\C)c1ccccn1 | 28.4% | 31.5% | 43.4% | 38.8% | 23.1% | 48.1% | -30.5% (active) | 15.3% | 55.3% | –
14 | COc1cccc(/C=N/N=C(N)N)c1 | 100% | 100% | 89.9% | 101% | 103% | 97.2% | 98.1% | 106% | 106% | –
15 | Clc1ccc2c(c1)-n1cccc1C(c1ccc3ccccc3c1)=NC2 | 77.2% | 74.1% | 83.2% | 79.1% | 95.6% | 79.8% | 95.8% | 112% | 100% | –
16 | Nc1n[nH]c2ccc([C@@H]3Nc4c(F)cc5[nH]ncc5c4[C@H]4C5CCC(C5)[C@@H]34)cc12 (stereo partly specified) | 19.8% | 11.7% | 7.8% (active) | 27.9% | 14.3% | 22.8% | 4.3% (active) | 20.3% | 49.2% | –

Row | SMILES | growth (HCT-15 colon) | growth (HT29 colon) | growth (SNB-75 CNS) | growth (SNB-19 CNS) | growth (U251 CNS) | growth (PC-3 prostate) | growth (SK-MEL-5 melanoma) | growth (LOX IMVI melanoma) | growth (SK-MEL-28 melanoma) | growth (UACC-62 melanoma)
17 | COc1ccc(C2CC(c3ccc(Nc4ccnc5cc(Cl)ccc45)cc3)=NN2c2ccccc2)cc1 (stereo unspecified) | 87.2% | 52% | 104% | 109% | 81.9% | 78% | 79.9% | 100% | 97.3% | –
18 | COc1cccc(Cn2c(-c3nonc3NC(C)=O)nc3ccccc32)c1 | 34.9% | 21.5% | 10.1% | 71.3% | 27.1% | 21.4% | 28.4% | 50.2% | 57.3% | –
19 | CNCCCNc1ccnc2cc(Cl)ccc12 | 6.57% (active) | -33.1% (active) | -52.8% (active) | -1.63% (active) | – | 1.91% (active) | -96.1% (active) | -49.8% (active) | -96.3% (active) | -75.2% (active)
20 | COc1cc(NC(C)CCCN)c2ncccc2c1Oc1ccc(Cl)cc1 (stereo unspecified) | 84.5% | 34.5% | 78.7% | 91% | – | 63.9% | 81% | 39.9% | 109% | 91.1%
21 | COc1ccc2c(c1)CCCC21C(=O)Nc2c(Cl)cccc21 (stereo unspecified) | 85% | 21.1% | 41% | 82.9% | – | 74.4% | 76.8% | 71.3% | 64.7% | 58%
22 | CCCCCCCCCCCC1=NC(C)(C)CN1C(C)(C)CO | 8.9% (active) | -29.3% (active) | 49.3% | 114% | – | 54.9% | 8.52% (active) | -35.1% (active) | -5.89% (active) | -69.5% (active)
23 | CC(=O)OC1Oc2ccccc2-c2oc3nc(=N)n(C)c-3cc21 (stereo unspecified) | 104% | 109% | 112% | 106% | – | 97.4% | 108% | 103% | 122% | 106%
24 | Clc1ccc(Nc2ncnc3c2sc2ncccc23)c(Cl)c1 | 47.7% | 39.4% | 42.3% | 27.4% | – | 49.5% | 28% | 4.08% (active) | 65.9% | 12.7%
25 | O=C(Nc1ccc(Oc2ccc(Nc3nc4ccccc4s3)cc2)cc1)Nc1ccc(Cl)c(C(F)(F)F)c1 | 8.45% (active) | -10.9% (active) | 16.7% | 22.5% | – | 3.08% (active) | -84.8% (active) | -88.3% (active) | 25.3% | 1.63% (active)
26 | CCOc1c(C#N)c2c(N)ncnc2n1C1OC(CO)C(O)C1O (stereo unspecified) | 23.1% | 22.6% | 62.4% | 72.7% | – | 16.2% | 79% | 18.9% | 20.4% | 49.8%
27 | Nc1nc(N)c2cc(CNc3ccc(Cl)c(Cl)c3)ccc2n1 | 9.76% (active) | -75.2% (active) | 40.1% | 31.5% | – | 22.5% | 15.4% | -54.8% (active) | 60.1% | 21%
28 | OC(c1cc2cc(Cl)ccc2c2cc(C(F)(F)F)ccc12)C1CCCCN1 (stereo unspecified) | -61.7% (active) | -87.3% (active) | -90% (active) | -68.6% (active) | – | -83.1% (active) | -24.9% (active) | -39.8% (active) | -90.5% (active) | -72.7% (active)
29 | COc1ccc2[nH]c(O)c(/C=c3/ccc4c(c3)N=C(c3ccc(F)cc3)N=4)c2c1 | 50.1% | 84.5% | -12.3% (active) | 87.1% | – | 47.4% | 61.5% | 16.3% | 72.7% | 90.1%
30 | COc1cccc(OCC(O)CN2CCN(c3ccccc3)CC2)c1 (stereo unspecified) | 117% | 103% | 96.5% | 105% | – | 109% | 108% | 104% | 81.4% | –
31 | COC(=O)C(CCC(=O)CCl)N1C(=O)c2ccccc2C1=O (stereo unspecified) | 48.1% | 34.3% | 91.5% | 99.9% | – | 60.3% | 71.3% | – | 87% | 64.8%
